# Compounds with a hit are over-represented: about 19% of the library has one in this group of screens.
# DT40 TDP1 no CPT: qHTS for Inhibitors of human tyrosyl-DNA phosphodiesterase 1 (TDP1): qHTS in cells in absence of CPT | DT40 Tdp1-/- hTDP1 cells, no CPT, ATP luminescence, 48 h | Potency, µM (top dose mostly 46.2 µM), for the others: at the highest dose activity change, negative = growth inhibition, hits mostly inhibitors | 420,000 compounds, 15% hits | AID 686978, 2013; further: potency means the concentration at half of the fitted maximal effect; nearly all actives have a fitted effect of over 55% in size
#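 Cells were dispensed at 400 per well, compounds added by pin tool, plates incubated ≥48 hr at 37 °C, then CellTiter-Glo added for 30 min at room temperature before luminescence reading. Line: DT40 Tdp1-/- complemented with hTDP1; camptothecin omitted.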
# IL1B secr inh: inflammasome signaling inhibition, IL-1 beta readout; activity change, % at 57.5 µM; THP-1 LPS/ATP IL-1B secretion, AlphaLISA, 16 h; active compounds read low; 360,000 compounds, 4.7% hits; AID 743279; in the data active means activity change below about -50%; inconclusive means mostly about -30% to -49%
#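 THP-1 cells pretreated 1 hr with compounds (up to 57.5 uM final), then stimulated with LPS (250 ng/mL final) plus ATP (1.25 mM final); secreted IL-1B measured by AlphaLISA after 16 hr, decreased signal indicating inhibition.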
# HT1080 IDH1KD tx: kills HT-1080 cells with IDH1 knockdown; 360,000 compounds, 2% hits; HT-1080 IDH1 knockdown viability, ATP luminescence, 48 h; AID 686971; Potency, µM (titrated, usually from 46.1 µM), inactives show top-dose activity, negative = toxicity, most hits filed as cytotoxic;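 further: potency means the concentration at half of the fitted maximal effect; 0% = DMSO wells and -100% = cell-free medium wells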
#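 % activity derives from luminescence (CellTiter-Glo), normalised to DMSO and no-cell wells. HT-1080-IDH1KD cells, 750/well, had 48 h compound exposure at 37 °C.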
# HT1080NT lethal: kills 2HG-producing HT-1080-NT fibrosarcoma cells | 360,000 compounds, 1.6% hits | Potency, µM (doses to about 46.1 µM), for the others: at the highest dose activity, negative = less viability, usual class: cytotoxic | HT-1080-NT fibrosarcoma viability, CellTiter-Glo ATP luminescence, 48 h;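 further: NT is the 2HG producing partner of a matched IDH1 knockdown line; potency means the concentration at half of the fitted maximal effect; 0% = DMSO-treated cells and -100% = media-only wells without cells; nearly all actives have a fitted effect of over 55% in size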
#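 A 48-hour cytotoxicity screen used HT-1080-NT cells plated 2 hours before compound delivery. ATP-based CellTiter-Glo luminescence measured viability, normalized to DMSO and no-cell controls.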
# DT40 TDP1 CPT: DT40-hTDP1 cell growth loss with CPT | chicken DT40 Tdp1-/-;hTDP1 cells + 20 nM CPT, ATP luminescence, 48 h | Potency, µM (top dose mostly 46.2 µM), inactives show at the highest dose activity change, negative = growth inhibition, hits mostly inhibitors | 420,000 compounds, 12% hits | AID 686979; further: potency means the concentration at half of the fitted maximal effect; nearly all actives have a fitted effect of over 55% in size
#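 Chicken DT40 Tdp1-/- cells complemented with human TDP1, 400 cells/well, exposed to compounds plus 20 nM camptothecin for at least 48 h at 37 C; viability read as ATP content by CellTiter-Glo luminescence.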
# * hit, by the source's call; ? = inconclusive; · = no result shown; ! = not confirmed by another sample; [ ] = dose if it differs, or a comment. Unless noted, the call rests on the fitted dose curve; in most records, active means well fitted curve in the direction sought with a large enough effect; inconclusive means small, poorly fitted or top-dose-only effect, or another doubt; inactive means no such curve, though single readings can be large; an effect the other way counts as inactive or inconclusive. Unless noted, on the % scale 0 is the no-effect control and ±100 the full control effect.
SMILES,DT40 TDP1 no CPT,IL1B secr inh,HT1080 IDH1KD tx,HT1080NT lethal,DT40 TDP1 CPT
CCCCOc1ccc(S(=O)(=O)Nc2ccc(-c3ccc(N4CCC(C)CC4)nn3)cc2)cc1,29.1µM*,·,·,·,11.6µM*
O=C(Nc1ccccc1)c1cccc(N2CCCS2(=O)=O)c1,1.7%,·,·,·,-21.1%
CN(C)S(=O)(=O)N1CCC(n2cnc3cccnc32)CC1,-0.3%,·,·,·,0.3%
Cc1ccc2c(c1)c1nnc(SCC(=O)N3CCN(c4ccc(F)cc4)CC3)nc1n2CC(=O)O,-19.1%,17.3,0.3%,0.8%,-0.2%
Nc1cccc2c1C(=O)N(CCOc1ccc(F)cc1)C2=O,-15.4%,15.4,-19.7%,4.0%,-13.9%
CN(NC(=O)Nc1ccccc1)c1cnn(C)c(=O)c1Cl,-55.8%,0.0,2.9%,-12.6%,?
CN1CCN(C(=S)Nc2cc([N+](=O)[O-])ccc2Cl)CC1,-9.5%,-3.0,-4.8%,0.6%,0.2%
CCOCCN1CCN(c2c(CC)c(C)nc3cc(-c4cc(OC)cc(OC)c4)nn23)CC1,14.6µM*,?,-26.5%,?,20.6µM*
Cc1cc2c3c(c1)C(C)(c1ccccc1)CC(C)(C)N3C(=O)C21C(C#N)=C(N)OC2=C1C(=O)CC(C)(C)C2 (stereo unspecified),23.1µM*,?,17.8µM*,-1.1%[9.24 µM],20.6µM*
Oc1ccc(CCc2ccccn2)cc1,-12.7%,5.5,3.6%,5.2%,?
CC(OC(=O)c1nn(C(C)C)c(=O)c2ccccc12)C(=O)Nc1ncc(Cl)cc1Cl (stereo unspecified),18.4µM*,0.0,-0.5%,1.1%,?
CCOc1ccc(CCNC(=O)CS(=O)Cc2nc(-c3ccc(C)cc3)oc2C)cc1OCC (stereo unspecified),?,6.6,-6.2%,-6.7%,16.4µM*!
CC(/C=C/c1ccco1)=N\NC(=O)c1cccc(Cl)c1,?,-1.4,?,-22.4%,?
CCOC(=O)c1ccc(NC(=S)NCCc2ccccc2)cc1,20.6µM*,66.7,-29.0%,?,?
COc1ccc(C(=O)c2ccc(N(C)C)cc2)c(OC)c1,2.82µM*,-8.7,2.51µM*,3.55µM*,3.16µM*
CN1CCN(c2ccc(Cl)cc2NC(=O)C2COc3ccccc3O2)CC1 (stereo unspecified),29.1µM*,-4.3,?,14.6µM*,?
Cc1ccc(CNC(=O)c2c3c(nc4ccccc24)C(=O)N(C2CCCCC2)C3)cc1,16.4µM*,·,·,·,?
Cc1ccc(S(=O)(=O)Oc2ccccc2/C=C2\SC(=O)NC2=O)cc1,-14.6%,8.4,-26.0%,20.6µM*,8.4%
CCc1ccc2occ(CC(=O)Nc3c(C(=O)Nc4ccc(C)cc4)oc4ccccc34)c2c1,-21.9%,·,·,·,-7.5%
O=C(NC1CCCCC1)/C(=N\O)c1ccccn1,1.4%,-0.1,-1.9%,7.6%,-2.2%
CCCCn1cc(S(=O)(=O)c2ccc(CC)cc2)c(=O)c2cc(F)c(N3CCOCC3)cc21,18.4µM*,·,·,·,?
CC1(C)CC(=O)C/C(=N/NC(=O)COc2ccc3ccccc3c2Br)C1,?,-27.5,?,0.5%,?
O=c1[nH]ncc(NCc2ccc(Cl)cc2)c1Cl,?,20.8,-0.7%,1.2%,?
CCCCC(=O)NNC(=S)NC(=O)c1ccc(C)cc1,?,60.9,?,?,-104.2%
Cc1ccn2c(=O)nc(SCC(=O)NC3CCCCC3)nc2c1,3.1%,-16.9,4.7%,2.1%,5.4%
SMILES,DT40 TDP1 no CPT,IL1B secr inh,HT1080 IDH1KD tx,HT1080NT lethal,DT40 TDP1 CPT
COc1ccc(-c2oc3c(c2C#CC(C)(C)O)C(OC)CCC3)cc1 (stereo unspecified),16.4µM*,-59.2*,-4.2%,?,?
O=[N+]([O-])c1ccc2c([N+](=O)[O-])ccc3c2c1CC3,18.4µM*,?,-4.3%,-5.4%,18.4µM*
COc1cc(CNc2ncnc3c2ncn3[C@H]2CN(Cc3ccccc3)C[C@@H](COC(C)=O)O2)cc(OC)c1OC,16.4µM*,27.7,-2.7%,18.0%,?
Cc1cccc(NS(=O)(=O)c2ccc3c(c2)CC(C)N3C(=O)C2CCC2)c1C (stereo unspecified),18.4µM*,·,·,·,?
Cc1cccc(C)c1NC(=O)c1sccc1SCc1cccc(C(F)(F)F)c1,18.4µM*,?,?,2.2%[9.24 µM],16.4µM*
COc1ccc(C(=O)Nc2ccc3ccccc3c2)cc1,3.0%,-5.0,-6.4%,-0.7%,3.6%
COc1ccc(CNC(=O)c2cc3c(=O)n(Cc4cccnc4)ccc3nc2C)cc1,-0.1%,·,·,·,9.9%

# Screening data deposited in PubChem by National Center for Advancing Translational Sciences (NCATS).
